Each structure is given as a SMILES string. The panel holds about 83,000 compounds, 20% with a hit somewhere; the sample as a whole holds those more often.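 Values shown are percent growth following 48 h exposure of cells in 96-well plates to a single concentration of compound; below 10 was considered active.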 Unmarked numbers belong to inactive results. The source made the active and inactive calls.

The experiment deals with HL-60(TB) leukemia. The experiment is described as follows: NCI-60 one-dose screen, 48 h (100 = growth as untreated, 0 = no growth, -100 = all killed). Particulars: 10 µM unless noted.
Turning to `COc1ccc(C2CC(c3ccc(Cl)cc3)=NN2/C=C2\SC(=S)N(NC(=O)Cc3ccccc3Nc3c(Cl)cccc3Cl)C2=O)cc1` (stereo not given), the growth was 64.7%.
`COc1ccc(Nc2ncc(Br)c(NCCCNC(=O)C3CCCC3)n2)cc1`: the growth is 17%.
The figure for `CN(C)C/C=C/C(=O)Nc1cc2c(Nc3cccc(Cl)c3F)ncnc2cc1OCCOC(F)F` is 43.2%; for `c1ccc2c(-c3nc(-c4c[nH]c5ncccc45)cs3)c[nH]c2c1` it is 88%; for `O=C(COc1ccc(/C=C2\Cc3ccc(Cl)cc3C2=O)cc1)Nc1nc2ccccc2s1` it is 117%.
The figure for `S=c1[nH]nc(Cn2c3ccccc3c3ccncc32)o1` is 87.6%; for `CCN(CC)CCN1C(=O)c2cccc3c(/C=C/CN4C(=O)c5cccc6cccc(c56)C4=O)ccc(c23)C1=O` it is 83.4%.
The figure for `COc1cccc(C2C(C#N)=C(N)Oc3cc(OC)ccc32)c1` (stereo not given) is -32.2% (active); for `O=NN(Cc1cccnc1)C(=O)NC1CCCCC1` it is 120%; for `S=C(c1ccccc1)N1CCN(c2cccc(Cl)c2)CC1` it is 90.5%.
Take `COc1ccc(-c2[nH]c(=S)n(C(CC3(C)NCC(=O)N3n3c(-c4ccccc4)cc(C)nc3=S)c3ccc(OC)cc3)c(=O)c2Br)cc1` (stereo not given): the growth was 59.6%.
Next, `Cc1nn(-c2ccccc2)c2c1N=c1s/c(=C\c3cn(-c4ccccc4)nc3-c3ccc(Cl)cc3)c(=O)n1C(C)N2` (stereo not given): 78.5%; `CCOC(=O)c1cc(C(=O)c2ccc(Br)cc2)n2ccc(/C=C/c3cc[n+](CC(=O)c4ccc(OC)cc4)cc3)cc12`: 58.1%; `CCOC(=O)CCN(CC(C)C)C(=S)Nc1ccccc1`: 97.2%.
For the compound `Cc1cccc(NC(=O)CSc2nc3ccc([N+](=O)[O-])cc3[nH]2)c1`, the growth is 86.1%.
The figure for `COC(=O)[C@@]12OC[C@]34[C@H]([C@@H](O)[C@@H]1O)[C@@]1(C)[C@H](O)C(=O)C=C(C)[C@@H]1C[C@H]3OC(=O)C(OC(C)=O)[C@@H]24` (stereo not given in full) is -59% (active).
For the compound `COc1cc(CN2CCO[C@H](COc3cccc(F)c3)C2)ccc1Cl`, the growth was 26.3%.
On to `C=CC(COC(c1ccccc1)(c1ccccc1)c1ccccc1)N(CC)CC` (stereo not given), for which the growth is 48.1%.
The figure for `COc1ccc(C(=O)c2nccc3cc(OC)c(OC)cc23)cc1OC` is 102%.
The figure for `Cc1ccc(-c2nc(/C=C3/C(=O)Nc4ccc(F)cc43)c3ccccn23)cc1` is 110%; for `COc1cc(F)c(/C=C/c2cc(/C=C/c3cc(OC)c(OC)cc3F)on2)cc1OC` it is 85.2%.
Turning to `CCCC/C(=N\N=C(N)N)c1ccc(F)cc1`, the growth is -30.9% (active).
Turning to `ClCc1cccc(CSc2ncnc3c2ncn3Cc2cccc(CCl)c2)c1`, the growth is 23.7%.
The figure for `COc1cc2ncnc(Nc3ccc(S(=O)(=O)Nc4cc(C)on4)cc3)c2cc1OCCCN1CCN(c2ccc([N+](=O)[O-])cc2)CC1` is 118%.
The figure for `NS(=O)(=O)N(c1cc(C(F)(F)F)cc(C(F)(F)F)c1)C1CCN(Cc2ccc(F)cc2)CC1` is 26.3%; for `CC(=O)c1nc2ccccc2n1CCn1cc(CC(N)C(=O)O)c2ccccc21` (stereo not given) it is 100%; for `Cc1nc(/N=C(\N)NC(=O)Nc2cccc(Cl)c2)sc1C` it is 42.8%.
With `OCCN1CCCN(CCCN2c3ccccc3Sc3ccc(C(F)(F)F)cc32)CC1`, the growth is 45%.
The figure for `CCN(CC)c1ccc(/C=C(\C#N)c2cc3ccccc3[nH]2)cc1` is 45.6%; for `Oc1ccc(C(c2ccc(O)cc2)C(Cl)(Cl)Cl)cc1` it is 68.1%; for `CCCCCC(=O)N(CCCC)CCCC` it is 109%.
Next, `COc1ccc2c(c1)nc(NNC(=O)c1cnccn1)c1cccn12`: -6.85% (active); `Cc1cccc(-c2nc(C(C)C)sc2-c2ccnc(NCCCNS(=O)(=O)c3ccc(Cl)cc3)c2)c1`: 80.1%; `N#CC1(C#N)C2=C(CCCC2)NC(c2c(F)cccc2Cl)C1(C#N)C#N` (stereo not given): 6.9% (active).
The figure for `COc1ccc2c(c1)C(=O)CC(c1ccccc1OC)O2` (stereo not given) is 88.2%.
For the compound `O/N=C1\CCC2CCCCC2C1` (stereo not given), the growth is 98.8%.
`COc1ccc(C(=O)NC(=O)Nc2ccc3c(c2)NC(=O)/C3=C\c2[nH]c(C)c(C(=O)O)c2C)c(F)c1`: the growth was 80.8%.
As for `O=C1/C(=C/c2ccccc2O)CC/C1=C\c1ccccc1O`, the growth was 11.9%.
Next, `CC(C)(Sc1cc(C(C)(C)C)c(OC(=O)CCCC(=O)O)c(C(C)(C)C)c1)Sc1cc(C(C)(C)C)c(OC(=O)CCCC(=O)O)c(C(C)(C)C)c1`: -22.6% (active); `COc1cccc(NC(=O)c2c(-c3ccccc3)c(-c3ccccc3)n[nH]c2=O)c1`: 95.5%.

These data come from PubChem BioAssay (NCI).
